8 compounds from PubChem BioAssay (NCATS) can be followed below.

SMILES strings stand for the structures. A number with no mark means an inactive call. Records with an inconclusive call do not appear. The source made the active and inactive calls. Unless noted, calls come from the whole dose curve; as a rule, active = well fitted curve in either direction with a large enough effect (not every such curve was filed as active); inconclusive = small, poorly fitted or top-dose-only effect, or another doubt; inactive = flat fitted curve, though single readings scatter.

Test [1] can be described thus: AP1 Signaling Pathway (AID 357).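 Note: ME-180 reporter cells stimulated with EGF at its EC50 level; % is set by controls: 0 for no effect and ±100 for the full control effect.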 The following applies: ME-180 AP-1-bla reporter, EGF-induced, beta-lactamase ratio, 5 h; at 7.69 µM (top of the series) unless noted. In outline: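 Titration-series screen for positive or negative modulators of EC50 EGF-induced signaling in ME-180 cells carrying an AP-1-driven beta-lactamase reporter. After 5 hours at 37 degrees Celsius, CCF4 460nm/530nm emission ratio gave %Activity; AC50 values derived.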

Test [2] can be described thus: NFAT Signaling Pathway (AID 444).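 Note: carbachol stimulus at about its EC50 of 1 µM final; % is set by controls: 0 for no effect and ±100 for the full control effect.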 The note with it: Jurkat NFAT-bla M1, carbachol, beta-lactamase ratio, 5 h; at 7.69 µM (top of the series) unless noted. The gist of the method: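 Read-out: CCF4 FRET ratio (460 nm/530 nm) after 1 h RT dye loading, used for %activity and AC50 from titration series. Cells: Jurkat NFAT-β-lactamase/M1 line, treated with compound plus 1 uM carbachol for 5 h, 37 °C.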

Test [3] is described as follows: Stat Signaling Pathway (AID 446).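 Note: ME-180 cervical cancer cells given 40 pM IL-6 alongside compound; SIE-controlled beta-lactamase reporter measured as 460/530 nm FRET emission ratio; % is set by controls: 0 for no effect and ±100 for the full control effect.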 The note with it: ME-180 SIE beta-lactamase reporter, IL-6 stimulated, 5 h; series mostly up to 7.69 µM. In outline: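 Compound effects on IL-6-induced STAT reporter activity were measured in ME-180 cells. After overnight culture, cells were co-treated with 40 pM IL-6 for 5 hrs before beta-lactamase substrate loading at room temperature.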

The target in test [4] is Glucocorticoid receptor (Homo sapiens) (UniProt P04150). Put plainly: GR-GFP Redistribution (AID 450;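 active = compounds whose dose series gives a full or clear partial fitted curve of increased nuclear translocation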; note: potency is the fitted concentration of half-maximal effect). The note with it: U2OS GR-GFP nuclear translocation, laser cytometry, 2 h.
Test [5] has the same target. Put plainly: GR-EFC Redistribution (AID 451; calls by dose curve; note: potency is the fitted concentration of half-maximal effect). The note with it: CHO-K1 GR-EFC translocation, beta-gal luminescence, 2 h. In outline: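 Translocation of GR-ED fusion to nuclear EA restores b-gal, read by luminescence after 1 h room-temperature detection. Engineered CHO-K1 biosensor cells, 1,000/well, exposed 2 h at 37 C to titrations up to 46 uM final.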
Test [6] deals with Mitogen-activated protein kinase 10 (Mus musculus) (UniProt Q61831). The experiment in a line: JNK3 AlphaScreen Assay (AID 530).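 Note: kinase came from lysate of stimulated human HepG2 cells; signal reports phosphorylation of biotinylated GST-cJun 1-79 at Ser73 with 10 µM ATP; % is set by controls: 0 for no effect and ±100 for the full control effect.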 The note with it: JNK3 lysate, c-Jun phosphorylation; series mostly up to 57.1 µM. The gist of the method:
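qHTS titrations with 15 min compound pre-incubation before adding ATP (10 uM final). Read-out: AlphaScreen of Ser73-phosphorylated biotin-GST-cJun using HepG2 lysate JNK3 activated by IL-1β and TNFα.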

Test [7] deals with 3',5'-cyclic-AMP phosphodiesterase 4B (Homo sapiens) (UniProt Q07343). The experiment in a line: qHTS Assay for Inhibitors of PDE-IV (AID 607; active = well fitted activation curve with a large enough effect in the main read-out, with a control signal flat, not every such curve was filed as active; note: % of control where 0% means no effect). The note with it: HEK293 ACTOne CNG channel cells, membrane potential fluorescence; series mostly up to 22.9 µM. The gist of the method:
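ACTOne HEK293 cells carry a modified cAMP-gated CNG channel and express endogenous PDE4; plated 1000 cells/well, compounds up to 22.9 uM final. Membrane-potential dye fluorescence (ex 535/em 590) was read; parental cells received 10 uM forskolin + 100 uM RO 20-1724.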
On the technique in general: qHTS replaces the single test concentration by a dilution series.

Test [8] addresses Dual specificity protein kinase CLK4 (Homo sapiens) (UniProt Q9HAZ1). The experiment in a line: qHTS Assay for Inhibitors of CDC-like Kinase 4 (ADP-Glo Assay) (AID 1771; active = well fitted curve in the direction sought with a large enough effect; an effect the other way counts as inactive or inconclusive; note: nearly all actives have a fitted effect of over 70% in size; note: potency is the fitted concentration of half-maximal effect). The following applies: recombinant CLK4, ADP-Glo luminescence; series mostly up to 80 µM. The gist of the method: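 Compounds are pin-transferred onto substrate mix (100 uM RS peptide, 1 uM ATP), then 25 nM Clk4 is added. After 1 hr at room temperature, ADP-Glo reagent runs 45 min, detection reagent 30 min, then luminescence is read.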

For test [9] the target is unchanged. The experiment in a line: qHTS Assay for Inhibitors of CDC-like Kinase 4 (ADP-FP Assay) (AID 1795; active = well fitted curve in the direction sought with a large enough effect; an effect the other way counts as inactive or inconclusive; note: % is set by controls: 0 for no effect and ±100 for the full control effect; nearly all actives have a fitted effect of over 60% in size). The following applies: Transcreener ADP fluorescence polarization; series mostly up to 50 µM. The gist of the method: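 Recombinant Clk4 (6.25 nM) phosphorylated 100 uM RS repeat peptide with 1 uM ATP in 25 mM Tris pH 7.5, 10 mM MgCl2, 0.5 mM EGTA, 2.5 mM DTT, 0.01% Triton X-100 for 1 h. ADP was detected by Transcreener ADP2 competitive fluorescence polarization after 30 min at room temperature.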

Test [10] deals with Ubiquitin carboxyl-terminal hydrolase 1 (Homo sapiens) (UniProt O94782). The experiment in a line: Inhibitors of USP1/UAF1: Pilot qHTS (AID 504865; active = well fitted curve in the direction sought with a large enough effect; an effect the other way counts as inactive or inconclusive;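 note: rhodamine fluorescence freed from ubiquitin-rhodamine substrate followed over time; top concentration of the series differs between compounds; % is set by controls: 0 for no effect and ±100 for the full control effect; nearly all actives have a fitted effect of over 35% in size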). The note with it: purified USP1/UAF1, Ub-rhodamine cleavage fluorescence; series mostly up to 54.9 µM. The gist of the method:
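USP1/UAF1 complex at 1 nM preincubated 15 min at room temperature with compound, then Ub-Rho substrate added at 150 nM final. Fluorescence (480/540 nm) read kinetically in 50 mM HEPES pH 7.8, 0.5 mM EDTA, 1 mM TCEP, 0.1 mg/ml BSA, 0.01% Tween-20.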

In test [11] the target is Cytochrome P450 1A2 (Homo sapiens) (UniProt P05177). Put plainly: p450-cyp1a2 (AID 410; calls by dose curve; note: potency is the fitted concentration of half-maximal effect;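 for activity change, negative = inhibition: -100% = full effect of reference inhibitor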). The following applies: recombinant CYP1A2, luciferin-ME demethylation, luminescence; series mostly up to 57 µM. The gist of the method:
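O-Demethylation of luciferin 6' methyl ether by human CYP1A2 is monitored as luciferase luminescence. Substrate sits at Km (100uM); enzyme is 20nM. Values are scaled to 57 uM furafylline as maximal inhibition.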

Test [12] deals with Cytochrome P450 3A4 (Homo sapiens) (UniProt P08684). The experiment in a line: qHTS Assay for Activators of Cytochrome P450 3A4 (AID 885; active = well fitted curve in the direction sought with a large enough effect; an effect the other way counts as inactive or inconclusive; note: nearly all actives have a fitted effect of over 65% in size). The following applies: recombinant CYP3A4, Luciferin-PPXE luminescence, 60 min; series mostly up to 57.1 µM. In outline:
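CYP3A4 activity: Luciferin-PPXE O-dealkylation, 25uM substrate, 200mM KPO4, RT throughout. Read-out is luciferase luminescence; higher values reflect activation.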

Test [13] deals with Lysosomal acid glucosylceramidase (Homo sapiens) (UniProt P04062). The experiment in a line: Glucocerebrosidase-p2 (AID 348; in the data active = potency below about 10 µM; note: potency is the fitted concentration of half-maximal effect). The note with it: purified GBA, blue fluorogenic substrate, 40 min. In outline:
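Normal human glucocerebrosidase (0.2 nM) with blue fluorogenic substrate (80 uM final) in citrate/phosphate pH 5.9 with 10mM sodium taurocholate, 0.01% tween-20; 40 min RT, NaOH/glycine stop; fluorescence Ex 365/Em 440; AC50 from a titration from 0.6 nM upwards.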

Test [14] can be described thus: qHTS Assay for Identification of Small Molecule Agonists for Hypoxia Response Element Signaling Pathway (AID 914; active = well fitted activation curve with a large enough effect in the signal ratio, with a control signal flat, not every such curve was filed as active; the % refers to the signal ratio; note: % of control where 0% means no effect). The following applies: ME-180 (cervical carcinoma) HRE-bla reporter, beta-lactamase ratio, CoCl2, 17 h; activation: stronger effect = higher value. In outline: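 A beta-lactamase reporter under hypoxia response element control in ME-180 cells served as the system. Compound titrations plus EC50 CoCl2 ran 17 h at 37 degrees Celsius; AC50 values were fitted from %Activity.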

The target in test [15] is Glutathione peroxidase 1 (Homo sapiens) (UniProt P07203). The experiment in a line: Primary qHTS Assay for Inhibitors of Recombinant Selenoprotein Glutathione Peroxidase 1 (GPX1) (AID 1845191; active = well fitted curve in the direction sought with a large enough effect; an effect the other way counts as inactive or inconclusive; note: nearly all actives have a fitted effect of over 65% in size). The note with it: recombinant GPX1, GR-coupled NADPH fluorescence, 15 min; series mostly up to 48.8 µM. The gist of the method: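 NADPH consumption tracked by fluorescence at 340/450 nm between t=0 and t=15 min, room temperature. Final mix: 10 nM GPX1, 100 nM glutathione reductase, 1 mM GSH, 0.5 mM NADPH, 0.5 mM cumene hydroperoxide, 0.01% BSA; 30 min compound–enzyme preincubation.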

For test [16], the target named is Cytochrome P450 3A4 (Homo sapiens) (UniProt P08684). Put plainly: qHTS Assay for Inhibitors and Substrates of Cytochrome P450 3A4 (AID 884; active = well fitted curve in the direction sought with a large enough effect; an effect the other way counts as inactive or inconclusive; note: % is set by controls: 0 for no effect and ±100 for the full control effect; nearly all actives have a fitted effect of over 50% in size). The note with it: recombinant CYP3A4, Luciferin-PPXE luminescence; series mostly up to 57.1 µM. The gist of the method: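 Luminescent readout of luciferin produced by CYP3A4 (20 nM) dealkylation of Luciferin-PPXE, 25 uM (its KM). NADPH-driven reaction ran 60 min at RT after 10 min compound preincubation; data scaled to 57 uM ketoconazole as 100% inhibition.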
Sequence of Cytochrome P450 3A4 (Homo sapiens) (P08684 whole entry, looked up): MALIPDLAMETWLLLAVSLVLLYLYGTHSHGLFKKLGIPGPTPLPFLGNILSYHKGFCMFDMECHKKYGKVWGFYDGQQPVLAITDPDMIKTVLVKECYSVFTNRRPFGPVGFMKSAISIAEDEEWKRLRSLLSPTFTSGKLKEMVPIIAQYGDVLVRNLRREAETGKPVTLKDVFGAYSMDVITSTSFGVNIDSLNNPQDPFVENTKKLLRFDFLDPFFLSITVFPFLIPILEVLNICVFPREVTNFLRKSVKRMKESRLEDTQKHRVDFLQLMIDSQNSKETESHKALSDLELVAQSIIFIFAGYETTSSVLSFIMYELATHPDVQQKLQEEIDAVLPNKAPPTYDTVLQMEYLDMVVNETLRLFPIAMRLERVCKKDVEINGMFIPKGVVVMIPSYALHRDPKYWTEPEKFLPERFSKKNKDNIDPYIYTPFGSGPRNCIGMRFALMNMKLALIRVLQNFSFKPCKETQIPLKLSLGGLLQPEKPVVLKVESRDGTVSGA

Sequence of Dual specificity protein kinase CLK4 (Homo sapiens) (Q9HAZ1 whole entry, looked up): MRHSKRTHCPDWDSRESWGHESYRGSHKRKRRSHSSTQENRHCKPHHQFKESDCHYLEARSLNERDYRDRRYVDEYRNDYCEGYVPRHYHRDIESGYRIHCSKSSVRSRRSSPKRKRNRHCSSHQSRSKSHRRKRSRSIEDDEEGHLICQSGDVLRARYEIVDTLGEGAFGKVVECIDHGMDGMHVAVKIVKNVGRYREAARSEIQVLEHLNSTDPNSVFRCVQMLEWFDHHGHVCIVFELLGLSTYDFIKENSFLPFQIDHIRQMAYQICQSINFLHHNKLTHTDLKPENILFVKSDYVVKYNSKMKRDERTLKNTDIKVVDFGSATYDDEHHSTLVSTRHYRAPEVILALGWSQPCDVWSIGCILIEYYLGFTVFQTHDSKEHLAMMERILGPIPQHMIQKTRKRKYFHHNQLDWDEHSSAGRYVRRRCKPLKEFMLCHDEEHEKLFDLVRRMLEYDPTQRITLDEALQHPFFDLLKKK
Sequence of Lysosomal acid glucosylceramidase (Homo sapiens) (P04062 whole entry, looked up): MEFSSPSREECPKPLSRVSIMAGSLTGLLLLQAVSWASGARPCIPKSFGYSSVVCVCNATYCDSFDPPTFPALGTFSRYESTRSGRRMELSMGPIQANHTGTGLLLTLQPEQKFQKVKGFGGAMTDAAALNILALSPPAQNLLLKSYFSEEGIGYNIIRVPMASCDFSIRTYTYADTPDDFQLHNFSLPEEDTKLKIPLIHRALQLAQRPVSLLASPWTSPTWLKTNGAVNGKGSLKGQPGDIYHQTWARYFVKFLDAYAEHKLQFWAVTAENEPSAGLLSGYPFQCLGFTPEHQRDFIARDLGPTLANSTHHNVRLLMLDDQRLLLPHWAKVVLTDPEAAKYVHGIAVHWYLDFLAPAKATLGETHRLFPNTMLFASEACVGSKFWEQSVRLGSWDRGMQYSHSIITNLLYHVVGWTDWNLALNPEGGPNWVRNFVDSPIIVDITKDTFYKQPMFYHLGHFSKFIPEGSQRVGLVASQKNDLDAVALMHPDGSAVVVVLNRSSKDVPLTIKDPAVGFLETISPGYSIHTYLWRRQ
Sequence of Cytochrome P450 1A2 (Homo sapiens) (P05177 whole entry, looked up): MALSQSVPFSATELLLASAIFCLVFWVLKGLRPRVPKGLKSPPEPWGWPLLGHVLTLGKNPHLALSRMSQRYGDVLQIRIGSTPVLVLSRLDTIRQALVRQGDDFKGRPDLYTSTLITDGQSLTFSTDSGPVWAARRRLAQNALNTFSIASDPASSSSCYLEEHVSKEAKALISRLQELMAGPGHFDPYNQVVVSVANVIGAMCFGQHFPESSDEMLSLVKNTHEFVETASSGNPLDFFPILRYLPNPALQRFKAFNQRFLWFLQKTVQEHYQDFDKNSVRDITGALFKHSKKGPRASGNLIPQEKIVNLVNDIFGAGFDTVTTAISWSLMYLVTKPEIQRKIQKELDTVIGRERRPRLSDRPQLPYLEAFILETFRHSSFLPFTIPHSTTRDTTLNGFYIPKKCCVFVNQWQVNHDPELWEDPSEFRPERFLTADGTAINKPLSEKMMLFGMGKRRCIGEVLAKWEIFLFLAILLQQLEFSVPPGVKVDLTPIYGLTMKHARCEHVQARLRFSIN
Sequence of Ubiquitin carboxyl-terminal hydrolase 1 (Homo sapiens) (O94782 whole entry, looked up): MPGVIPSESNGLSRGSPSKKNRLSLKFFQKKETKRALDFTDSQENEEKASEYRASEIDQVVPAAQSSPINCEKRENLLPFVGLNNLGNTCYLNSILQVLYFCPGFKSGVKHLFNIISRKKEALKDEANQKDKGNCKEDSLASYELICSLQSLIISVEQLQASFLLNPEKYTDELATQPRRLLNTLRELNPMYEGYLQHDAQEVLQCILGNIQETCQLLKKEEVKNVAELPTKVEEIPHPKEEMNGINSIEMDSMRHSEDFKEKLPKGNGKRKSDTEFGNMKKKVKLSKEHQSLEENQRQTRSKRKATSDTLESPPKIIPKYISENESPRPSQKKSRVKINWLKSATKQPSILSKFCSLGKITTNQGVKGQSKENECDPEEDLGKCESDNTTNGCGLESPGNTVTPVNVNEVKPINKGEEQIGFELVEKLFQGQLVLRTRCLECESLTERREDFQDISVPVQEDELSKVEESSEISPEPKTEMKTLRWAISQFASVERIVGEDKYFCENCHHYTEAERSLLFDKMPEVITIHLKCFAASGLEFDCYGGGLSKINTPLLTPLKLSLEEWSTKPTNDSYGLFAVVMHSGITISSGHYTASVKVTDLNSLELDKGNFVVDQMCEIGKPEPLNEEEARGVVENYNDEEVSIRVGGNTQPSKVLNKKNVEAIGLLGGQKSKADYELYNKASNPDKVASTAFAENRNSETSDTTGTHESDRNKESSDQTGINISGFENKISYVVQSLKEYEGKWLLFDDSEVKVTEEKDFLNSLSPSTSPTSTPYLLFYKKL
Sequence of Glucocorticoid receptor (Homo sapiens) (P04150 whole entry, looked up, the tested form may be a part): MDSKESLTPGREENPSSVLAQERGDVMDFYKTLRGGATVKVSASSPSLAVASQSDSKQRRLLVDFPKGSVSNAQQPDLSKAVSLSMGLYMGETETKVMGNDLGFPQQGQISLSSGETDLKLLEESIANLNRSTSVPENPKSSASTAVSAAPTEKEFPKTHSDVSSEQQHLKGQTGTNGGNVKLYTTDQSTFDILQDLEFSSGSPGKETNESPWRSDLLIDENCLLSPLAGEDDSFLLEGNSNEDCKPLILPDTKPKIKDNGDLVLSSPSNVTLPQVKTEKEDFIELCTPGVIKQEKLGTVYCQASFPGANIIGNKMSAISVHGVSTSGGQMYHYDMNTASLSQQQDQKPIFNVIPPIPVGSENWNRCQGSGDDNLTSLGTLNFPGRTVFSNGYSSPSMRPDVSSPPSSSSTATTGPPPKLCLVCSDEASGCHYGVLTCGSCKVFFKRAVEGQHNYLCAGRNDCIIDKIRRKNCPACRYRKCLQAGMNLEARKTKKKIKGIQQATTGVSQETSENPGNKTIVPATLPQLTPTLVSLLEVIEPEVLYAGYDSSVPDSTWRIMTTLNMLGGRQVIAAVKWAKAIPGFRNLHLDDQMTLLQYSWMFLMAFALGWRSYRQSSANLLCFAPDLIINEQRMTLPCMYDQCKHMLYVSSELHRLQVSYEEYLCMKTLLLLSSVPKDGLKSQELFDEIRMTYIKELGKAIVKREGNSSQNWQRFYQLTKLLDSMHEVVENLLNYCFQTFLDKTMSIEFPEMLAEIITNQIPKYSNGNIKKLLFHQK
Sequence of Glutathione peroxidase 1 (Homo sapiens) (P07203 whole entry, looked up): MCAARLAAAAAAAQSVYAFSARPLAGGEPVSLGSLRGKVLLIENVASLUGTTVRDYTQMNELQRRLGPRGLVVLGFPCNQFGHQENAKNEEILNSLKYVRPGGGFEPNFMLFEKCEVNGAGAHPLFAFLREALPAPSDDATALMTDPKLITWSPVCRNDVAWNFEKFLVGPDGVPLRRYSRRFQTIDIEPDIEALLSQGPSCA
Sequence of 3',5'-cyclic-AMP phosphodiesterase 4B (Homo sapiens) (Q07343 whole entry, looked up): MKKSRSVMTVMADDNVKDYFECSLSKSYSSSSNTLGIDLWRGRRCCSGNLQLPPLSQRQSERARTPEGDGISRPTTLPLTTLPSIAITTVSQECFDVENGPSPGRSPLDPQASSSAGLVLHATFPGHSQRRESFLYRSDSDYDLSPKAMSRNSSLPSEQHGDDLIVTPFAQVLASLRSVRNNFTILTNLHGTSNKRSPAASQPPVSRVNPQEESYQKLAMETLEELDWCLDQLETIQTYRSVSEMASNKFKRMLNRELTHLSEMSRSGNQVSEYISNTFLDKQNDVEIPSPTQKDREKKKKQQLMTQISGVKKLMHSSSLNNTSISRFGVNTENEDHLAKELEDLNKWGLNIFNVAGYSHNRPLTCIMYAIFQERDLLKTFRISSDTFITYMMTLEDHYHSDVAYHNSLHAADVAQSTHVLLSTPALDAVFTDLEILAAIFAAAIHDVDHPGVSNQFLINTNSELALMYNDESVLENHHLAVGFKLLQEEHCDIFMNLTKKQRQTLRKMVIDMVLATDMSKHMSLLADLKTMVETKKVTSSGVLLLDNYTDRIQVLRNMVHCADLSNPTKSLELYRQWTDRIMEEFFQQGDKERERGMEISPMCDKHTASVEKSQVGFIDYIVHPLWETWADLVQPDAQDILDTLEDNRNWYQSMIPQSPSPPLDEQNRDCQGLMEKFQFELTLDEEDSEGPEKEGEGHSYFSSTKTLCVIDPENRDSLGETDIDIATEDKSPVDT

On to `CN1CCN(c2ncc3nc(-c4cccc(C#N)c4)c(=O)n(CCc4ccccc4)c3n2)CC1`, for which the activity change, negative = inhibition in test [1] was 11.8%; in [2], -0.0285%. For the same compound, the outcome in [3] was inactive. The Potency in [4] is above 9.22 µM; in [5], above 46 µM. Further, the Potency entry in test [6], in test [7], in test [8], in test [9] and in test [10] was “inactive” in each case.
Regarding `Cc1ccccc1-c1nc(Nc2ccncc2)c2ccccc2n1`, the values for the activity change, negative = inhibition in [1] and in [2] were -17.3% and 6.78%, respectively. The Potency is 794 nM (active) in test [11], above 46 µM in [4], above 46 µM in test [5] and 25.1 µM (active) in [8]. In addition, the compound was called inactive in test [3] and in test [12]. The Potency result in test [6] and in test [9] was “inactive” in each case.
`COc1cccc(-c2nc(NCc3cccnc3)c3ccccc3n2)c1`: the Potency in test [13] is above 11.4 µM; in test [11], 158 nM (active); in [4] it was above 46 µM; in test [5], above 46 µM; in test [8], 17.8 µM (active). Further, the activity change, negative = inhibition is -1.11% in [1] and 27.1% in test [2]. The result in test [3] and in [12] was inactive. The Potency result in test [6] was “inactive”. The activation in test [14] is -25.6%.
Turning to `COc1cccc(Nc2ncc3ncc(=O)n(Cc4ccc(F)cc4)c3n2)c1`, the Potency was above 11.4 µM in [13], above 9.22 µM in test [4], above 46 µM in [5] and 2.51 µM (active) in test [8]. Also, the activity change, negative = inhibition is -28.1% in test [1] and -8.23% in [2]. Besides, the call in [3] was inactive. Besides, the activation in [14] was -20.2%. Also, the Potency result in test [10] is “inactive”.
As for `COc1ccccc1-c1nc(NC2CC2)c2ccccc2n1`, the activity change, negative = inhibition in test [1] was -2.64%; in test [2] it was -13.9%. For the same compound, the Potency in test [11] is 316 nM (active); in test [4] it was above 46 µM; in test [5] it was above 46 µM; in test [8], 14.1 µM (active). The call in test [3] and in [12] was inactive. In addition, the Potency entry in test [6] and in test [10] was “inactive” throughout.
For the compound `CC(C)=CCCC(C)=CCCC(C)=CCCC=C(C)CCC=C(C)CCC=C(C)C`, the Potency result in [15] was “inactive”.
As for `C=CC(=C)CCC=C(C)C`, the Potency entry in [6] and in test [16] was “inactive” throughout.
As to `Cc1ncc(COP(=O)(O)O)c(C)c1O`, the results for the Potency in test [13], in test [4] and in [5] were above 11.4 µM, above 46 µM and above 9.22 µM, respectively. Moreover, the figures for the activity change, negative = inhibition in test [1], in test [11] and in test [2] were 9.96%, -20.3% [at 11.4 µM] and -4.14%, respectively. For the same compound, the compound was classed as inactive in [3]. Besides, the Potency result in [7] and in [15] was “inactive” throughout.
